Counter-ions that a name gives are not always drawn.
Key:
Details in all cases: incubation time: 27 h, anaerobic, 37 °C;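 for the amine columns active = adjusted P below 0.05 in both replicates with a change the same way and a mean fold change under 0.8 or over 1.25; inactive = the rest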
[1] = system: Clostridium sporogenes DSM 1664; assay: growth (OD595) fold change vs plate DMSO controls (fold change (ratio)); higher = more growth
Outline: (§1)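 Absorbance at 595 nm was read after shaking the anaerobic mGAM cultures, which had grown in 96-well plates for 27 h at 37 °C. After blank subtraction and background correction against 20 µM compound solutions in water, a calibration factor of 5 gave OD values. Growth is the fold change against the median of the plate's DMSO controls. Values are the mean of 2 biological replicates, with fold changes above 1.5 set to NA.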

[2] = system: Escherichia coli IAI1; assay: as above
Outline: as §1

[3] = system: Klebsiella aerogenes DSM 30053; assay: as above
Outline: as §1

[4] = system: Ruminococcus gnavus DSM 108212; assay: as above
Outline: as §1

[5] = system: Klebsiella aerogenes DSM 30053; assay: fold change of Histamine concentration vs plate DMSO controls (fold change (ratio)); higher = more amine produced, active = hit call of the paper (significant change in both replicates, either direction)
Outline: (§2)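 In 80 µL wells, cultures of four gut bacterial strains in mGAM started at OD 0.1 before a 1:1 dilution and grew anaerobically at 37 °C for 27 h. Compounds were added to 20 µM final, except sweeteners at 50 µM final. After extraction of whole cultures with cold acetonitrile/methanol plus 0.1% formic acid and centrifugation, amines were measured by LC–triple-quadrupole MS in dynamic MRM mode against external calibration curves, with within-batch drift correction. Values give fold change over DMSO controls on the same plate, averaged across 2 biological replicates.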

[6] = system: Clostridium sporogenes DSM 1664; assay: fold change of Tryptamine concentration vs plate DMSO controls (fold change (ratio)); higher = more amine produced, active = hit call of the paper (significant change in both replicates, either direction)
Outline: as §2

[7] = system: Ruminococcus gnavus DSM 108212; assay: as above
Outline: as §2

[8] = system: Escherichia coli IAI1; assay: fold change of Putrescine concentration vs plate DMSO controls (fold change (ratio)); higher = more amine produced, active = hit call of the paper (significant change in both replicates, either direction)
Outline: as §2

[9] = system: Klebsiella aerogenes DSM 30053; assay: as above
Outline: as §2

[10] = system: Escherichia coli IAI1; assay: fold change of Cadaverine concentration vs plate DMSO controls (fold change (ratio)); higher = more amine produced, active = hit call of the paper (significant change in both replicates, either direction)
Outline: as §2

[11] = system: Klebsiella aerogenes DSM 30053; assay: as above
Outline: as §2

[12] = system: Ruminococcus gnavus DSM 108212; assay: fold change of 2-Phenylethylamine concentration vs plate DMSO controls (fold change (ratio)); higher = more amine produced, active = hit call of the paper (significant change in both replicates, either direction)
Outline: as §2

## O=C(N/N=C/c1ccc([N+](=O)[O-])o1)c1ccc(O)cc1 [Nifuroxazide] (20 µM)
[1]
  growth: 1.11
[2]
  growth: 1.03
[3]
  growth: 0.907
[4]
  growth: 1.2
[5]
  fold change of Histamine concentration: 1.01 (inactive)
[6]
  fold change of Tryptamine concentration: 0.998 (inactive)
[7]
  fold change of Tryptamine concentration: 0.89 (inactive)
[8]
  fold change of Putrescine concentration: 0.759 (active)
[9]
  fold change of Putrescine concentration: 0.954 (inactive)
[10]
  fold change of Cadaverine concentration: 1.58 (active)
[11]
  fold change of Cadaverine concentration: 1.02 (inactive)
[12]
  fold change of 2-Phenylethylamine concentration: 0.626 (active)

## CC(C)(CO)[C@@H](O)C(=O)NCCCC(=O)O [Hopantenate calcium] (20 µM)
[1]
  growth: 1.07
[2]
  growth: 0.997
[3]
  growth: 0.983
[4]
  growth: 1.05
[5]
  fold change of Histamine concentration: 1.03 (inactive)
[6]
  fold change of Tryptamine concentration: 1.02 (inactive)
[7]
  fold change of Tryptamine concentration: 1.04 (inactive)
[8]
  fold change of Putrescine concentration: 1.01 (inactive)
[9]
  fold change of Putrescine concentration: 0.995 (inactive)
[10]
  fold change of Cadaverine concentration: 1.03 (inactive)
[11]
  fold change of Cadaverine concentration: 0.988 (inactive)
[12]
  fold change of 2-Phenylethylamine concentration: 1.03 (inactive)

## CCOc1ccc(Cc2nccc3cc(OCC)c(OCC)cc23)cc1OCC [Ethaverine hydrochloride] (20 µM)
[1]
  growth: 0.848
[2]
  growth: 0.99
[3]
  growth: 0.954
[4]
  growth: 1.05
[5]
  fold change of Histamine concentration: 1 (inactive)
[6]
  fold change of Tryptamine concentration: 0.945 (inactive)
[7]
  fold change of Tryptamine concentration: 0.935 (inactive)
[8]
  fold change of Putrescine concentration: 1.05 (inactive)
[9]
  fold change of Putrescine concentration: 1.01 (inactive)
[10]
  fold change of Cadaverine concentration: 1.03 (inactive)
[11]
  fold change of Cadaverine concentration: 0.982 (inactive)
[12]
  fold change of 2-Phenylethylamine concentration: 0.895 (inactive)

## CCCc1nc2c(C)cc(-c3nc4ccccc4n3C)cc2n1Cc1ccc(-c2ccccc2C(=O)O)cc1 [Telmisartan] (20 µM)
[1]
  growth: 0.962
[2]
  growth: 0.99
[3]
  growth: 1.02
[4]
  growth: 0.953
[5]
  fold change of Histamine concentration: 1.02 (inactive)
[6]
  fold change of Tryptamine concentration: 0.911 (inactive)
[7]
  fold change of Tryptamine concentration: 0.966 (inactive)
[8]
  fold change of Putrescine concentration: 1.04 (inactive)
[9]
  fold change of Putrescine concentration: 1.01 (inactive)
[10]
  fold change of Cadaverine concentration: 1.05 (inactive)
[11]
  fold change of Cadaverine concentration: 0.996 (inactive)
[12]
  fold change of 2-Phenylethylamine concentration: 1.01 (inactive)

## C/C(=C(\CCOC(=O)c1ccccc1)SS/C(CCOC(=O)c1ccccc1)=C(/C)N(C=O)Cc1cnc(C)nc1N)N(C=O)Cc1cnc(C)nc1N [Bisbentiamine] (20 µM)
[1]
  growth: 0.925
[2]
  growth: 0.985
[3]
  growth: 0.994
[4]
  growth: 1.01
[5]
  fold change of Histamine concentration: 1 (inactive)
[6]
  fold change of Tryptamine concentration: 0.975 (inactive)
[7]
  fold change of Tryptamine concentration: 0.917 (inactive)
[8]
  fold change of Putrescine concentration: 0.998 (inactive)
[9]
  fold change of Putrescine concentration: 0.999 (inactive)
[10]
  fold change of Cadaverine concentration: 1.03 (inactive)
[11]
  fold change of Cadaverine concentration: 0.983 (inactive)
[12]
  fold change of 2-Phenylethylamine concentration: 0.855 (inactive)

## CN[C@@H]1[C@@H](O)[C@@H](O[C@@H]2[C@@H](O)[C@H](O[C@H]3OC(CN)=CC[C@H]3N)[C@@H](N)C[C@H]2N)OC[C@]1(C)O [Sisomicin sulfate] (20 µM)
[1]
  growth: 0.97
[2]
  growth: 0.99
[3]
  growth: 0.992
[4]
  growth: 0.942
[5]
  fold change of Histamine concentration: 0.971 (inactive)
[6]
  fold change of Tryptamine concentration: 0.984 (inactive)
[7]
  fold change of Tryptamine concentration: 1.02 (inactive)
[8]
  fold change of Putrescine concentration: 1 (inactive)
[9]
  fold change of Putrescine concentration: 0.998 (inactive)
[10]
  fold change of Cadaverine concentration: 0.996 (inactive)
[11]
  fold change of Cadaverine concentration: 1 (inactive)
[12]
  fold change of 2-Phenylethylamine concentration: 1.04 (inactive)

## CN1C(=O)OC(C)(C)C1=O [Trimethadione] (20 µM)
[1]
  growth: 1
[2]
  growth: 1.03
[3]
  growth: 1.01
[4]
  growth: 1.27
[5]
  fold change of Histamine concentration: 0.977 (inactive)
[6]
  fold change of Tryptamine concentration: 0.924 (inactive)
[7]
  fold change of Tryptamine concentration: 0.948 (inactive)
[8]
  fold change of Putrescine concentration: 1.02 (inactive)
[9]
  fold change of Putrescine concentration: 0.987 (inactive)
[10]
  fold change of Cadaverine concentration: 0.991 (inactive)
[11]
  fold change of Cadaverine concentration: 0.999 (inactive)
[12]
  fold change of 2-Phenylethylamine concentration: 0.919 (inactive)

## COC(=O)[C@H](c1ccccc1Cl)N1CCc2sccc2C1 [Clopidogrel] (20 µM)
[1]
  growth: 1.01
[2]
  growth: 1.25
[3]
  growth: 0.982
[4]
  growth: 0.969
[5]
  fold change of Histamine concentration: 1.06 (inactive)
[6]
  fold change of Tryptamine concentration: 0.986 (inactive)
[7]
  fold change of Tryptamine concentration: 0.963 (inactive)
[8]
  fold change of Putrescine concentration: 1.23 (inactive)
[9]
  fold change of Putrescine concentration: 1.02 (inactive)
[10]
  fold change of Cadaverine concentration: 0.975 (inactive)
[11]
  fold change of Cadaverine concentration: 0.996 (inactive)
[12]
  fold change of 2-Phenylethylamine concentration: 0.941 (inactive)

## CN(C)CCOC(=O)C(c1ccccc1)C1(O)CCCC1 (configuration not stated) [Cyclopentolate hydrochloride] (20 µM)
[1]
  growth: 0.823
[2]
  growth: 1.04
[3]
  growth: 1.04
[4]
  growth: 0.93
[5]
  fold change of Histamine concentration: 0.982 (inactive)
[6]
  fold change of Tryptamine concentration: 1.01 (inactive)
[7]
  fold change of Tryptamine concentration: 1.02 (inactive)
[8]
  fold change of Putrescine concentration: 1.04 (inactive)
[9]
  fold change of Putrescine concentration: 0.987 (inactive)
[10]
  fold change of Cadaverine concentration: 0.977 (inactive)
[11]
  fold change of Cadaverine concentration: 0.99 (inactive)
[12]
  fold change of 2-Phenylethylamine concentration: 1.05 (inactive)

## CCC[C@@H]1C[C@@H](C(=O)N[C@@H]([C@H]2O[C@H](SC)[C@H](O)[C@@H](O)[C@H]2O)[C@H](C)Cl)N(C)C1 [Clindamycin hydrochloride] (20 µM)
[1]
  growth: 0.899
[2]
  growth: 0.682
[3]
  growth: 0.934
[4]
  growth: 0.134
[5]
  fold change of Histamine concentration: 1.54 (inactive)
[6]
  fold change of Tryptamine concentration: 0.0905 (active)
[7]
  fold change of Tryptamine concentration: 0.136 (active)
[8]
  fold change of Putrescine concentration: 0.4 (inactive)
[9]
  fold change of Putrescine concentration: 0.537 (inactive)
[10]
  fold change of Cadaverine concentration: 0.844 (inactive)
[11]
  fold change of Cadaverine concentration: 0.932 (inactive)
[12]
  fold change of 2-Phenylethylamine concentration: 0.125 (active)

## COCCOC(=O)C1=C(C)NC(C)=C(C(=O)OC(C)C)C1c1cccc([N+](=O)[O-])c1 (configuration not stated) [Nimodipine] (20 µM)
[1]
  growth: 0.946
[2]
  growth: 0.814
[3]
  growth: 1.03
[4]
  growth: 0.991
[5]
  fold change of Histamine concentration: 0.947 (inactive)
[6]
  fold change of Tryptamine concentration: 0.965 (inactive)
[7]
  fold change of Tryptamine concentration: 0.909 (inactive)
[8]
  fold change of Putrescine concentration: 0.889 (inactive)
[9]
  fold change of Putrescine concentration: 0.99 (inactive)
[10]
  fold change of Cadaverine concentration: 1.09 (inactive)
[11]
  fold change of Cadaverine concentration: 1.01 (inactive)
[12]
  fold change of 2-Phenylethylamine concentration: 0.903 (inactive)

From the supplement of paper PMC12494721
